Sampled rows, rich in hits. Any-hit rate of the full collection: about 9.9%.
KB-V1 MDR tox: qHTS assay for MDR1-selective chemotherapeutics: Primary screen using the drug-selected MDR subline cells KB-V1; KB-V1 MDR cells viability, CellTiter-Glo, 72 h; Potency, µM (highest dose often 46.1 µM), actives largely listed as cytotoxic; actives 3.4% (n = 400,000); AID 1347076, 2019; also: potency is read from the fitted curve at half-maximal effect; % is scaled to controls: 0 for no effect and ±100 for the full control effect; nearly all actives have a fitted effect of over 60% in size
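Potencies derive from concentration-effect curves fitted to normalized luminescence (CellTiter-Glo) of KB-V1 cells treated for 72 h at 37 degrees C in phenol-red-free DMEM containing 10% FBS.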
KB-3-1 tox: qHTS assay for MDR1-selective chemotherapeutics: Primary screen using the parental adenocarcinoma cell KB-3-1; KB-3-1 viability, CellTiter-Glo ATP luminescence, 72 h; Potency, µM (highest dose often 46.1 µM), hits mostly cytotoxic; actives 1.4% (n = 400,000); AID 1347075, 2019; also: potency is read from the fitted curve at half-maximal effect; % is scaled to controls: 0 for no effect and ±100 for the full control effect; nearly all actives have a fitted effect of over 60% in size
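Screening of KB-3-1 cells (DMEM, 10% FBS, phenol-red free) ran from lowest to highest compound concentration; after 72 h at 37 °C viability was read luminescently and curves fitted.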
IL-1B inflam inh: qHTS for Inhibitors of Inflammasome Signaling: IL-1-beta AlphaLISA Primary Screen | AID 743279, 2014 | actives 4.7% (n = 360,000) | activity change, % at 57.5 µM | THP-1 LPS/ATP IL-1B secretion, AlphaLISA, 16 h; hits give low values; in the data active = activity change below about -50%; inconclusive = mostly about -30% to -49%; also: % is scaled to controls: 0 for no effect and ±100 for the full control effect
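THP-1 cells pretreated 1 hr with compounds (up to 57.5 uM final), then stimulated with LPS (250 ng/mL final) plus ATP (1.25 mM final); secreted IL-1B measured by AlphaLISA after 16 hr, decreased signal indicating inhibition.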
SW480 rereplic: A quantitative high throughput screen for small molecules that induce DNA re-replication in SW480 colon adenocarcinoma cells; SW480 DNA re-replication, Hoechst DNA content imaging, 48 h; Potency, µM (highest dose often 46.1 µM), without a hit: top-dose re-replication activation, hits mostly activators; actives 1.8% (n = 340,000); AID 624297, 2012; also: potency is read from the fitted curve at half-maximal effect; % of control where 0% means no effect; nearly all actives have a fitted effect of over 55% in size
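Image-based DNA-content assay: after two days of treatment, nuclei were labelled with the DNA dye Hoechst and imaged, and hits were compounds raising the count of nuclei showing high fluorescence intensity.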
MCF10A rereplic: A quantitative high throughput screen for small molecules that induce DNA re-replication in MCF 10a normal breast cells; MCF 10A DNA re-replication, Hoechst nuclear intensity, 48 h; Potency, µM (series often up to 46.1 µM), without a hit: at the top dose activity, positive = re-replication, most hits filed as activators; actives 2.9% (n = 350,000); AID 624296, 2012; also: potency is read from the fitted curve at half-maximal effect; % of control where 0% means no effect; nearly all actives have a fitted effect of over 50% in size
Active calls of the source: *; [ ] = remark or other dose. Unless noted, calls follow the shape of the dose curve; as a rule, active = well fitted curve in the direction sought with a large enough effect; inconclusive = small, poorly fitted or top-dose-only effect, or another doubt; inactive = no such curve, though single readings can be large; an effect the other way counts as inactive or inconclusive.

For Cc1ccc(S(=O)(=O)Nc2ccc3c(c2)nc(CCN2CCN(c4ccccn4)CC2)n3C)cc1 the results were KB-V1 MDR tox inactive, KB-3-1 tox inactive, IL-1B inflam inh -13, SW480 rereplic 1µM* and MCF10A rereplic -4%.
Screening COc1cc(-c2nc3ccc(Cl)cn3c2Nc2ccc3c(c2)OCCO3)ccc1O returned KB-V1 MDR tox inactive and KB-3-1 tox inactive.
CN(C)CCCN(C(=O)c1ccc(S(=O)(=O)N2CCc3ccccc3C2)cc1)c1nc2c(F)cccc2s1 was read as KB-V1 MDR tox inactive, KB-3-1 tox inactive, IL-1B inflam inh -51*, SW480 rereplic -5% and MCF10A rereplic 0%.
Screening COc1cccc(NC(=O)CN(c2ccc([N+](=O)[O-])cc2)S(=O)(=O)c2ccccc2)c1 returned KB-V1 MDR tox inactive, KB-3-1 tox inactive, IL-1B inflam inh 13, SW480 rereplic -9% and MCF10A rereplic -1%.
Screening CC1(C)SC2C(C(=O)O)N=C(Cc3ccccc3)N2C1C(=O)O (stereo not given) returned KB-V1 MDR tox inactive, KB-3-1 tox inconclusive, IL-1B inflam inh 19, SW480 rereplic -8% and MCF10A rereplic -29%.
For CN1CCN(NC(=O)c2ccc(S(=O)(=O)N3CC4(C)CC3CC(C)(C)C4)cc2)CC1 (stereo not given) the results were KB-V1 MDR tox inactive, KB-3-1 tox inactive, IL-1B inflam inh -5, SW480 rereplic 18µM* and MCF10A rereplic inconclusive.
`COc1ccc(-c2nnn(CC(=O)N(CC3CCCO3)C(C(=O)NC(C)(C)C)c3ccco3)n2)cc1OC` (stereo not given) gave KB-V1 MDR tox inactive, KB-3-1 tox inactive, IL-1B inflam inh 16, SW480 rereplic 1% and MCF10A rereplic 5%.
Screening CCN(CC)C(=O)CSc1nc2c(sc(=S)n2-c2ccccc2)c(=O)[nH]1 returned KB-V1 MDR tox inconclusive, KB-3-1 tox inactive, IL-1B inflam inh 1, SW480 rereplic -29% and MCF10A rereplic 0.65µM*.
For COc1ccc(-n2c(-c3ccc(Br)cc3)n[nH]c2=S)cc1 the results were KB-V1 MDR tox inactive, KB-3-1 tox inactive, IL-1B inflam inh 0, SW480 rereplic -17% and MCF10A rereplic -4%.
`COc1ccc(-n2c(-c3ccc(Br)cc3)nc(=S)c3c2CCCC3)cc1` gave KB-V1 MDR tox inconclusive, KB-3-1 tox inconclusive, IL-1B inflam inh 13, SW480 rereplic -2% and MCF10A rereplic -9%.
`Cc1ccc(NC(=O)C2CCC(CNC(=O)[C@@H]3Cc4ccccc4CN3)CC2)cc1` (stereo not given in full) gave KB-V1 MDR tox inactive, KB-3-1 tox inactive, IL-1B inflam inh -3, SW480 rereplic 2% and MCF10A rereplic 3%.
Cn1c(=O)c2c(-c3ccccc3)n(-c3cc([N+](=O)[O-])ccc3O)cc2n(C)c1=O was read as KB-V1 MDR tox inactive, KB-3-1 tox inactive and IL-1B inflam inh 33.
For CCOC(=O)c1sc(NC(=O)CSc2nnc(Cc3ccccc3)o2)c(C#N)c1C the results were KB-V1 MDR tox inconclusive, KB-3-1 tox inactive, IL-1B inflam inh -19, SW480 rereplic -11% and MCF10A rereplic 9%.
`CO/N=C/C1CCN(c2ncc(C(F)(F)F)cc2Cl)C1=O` (stereo not given) gave KB-V1 MDR tox inactive, KB-3-1 tox inactive, IL-1B inflam inh 3, SW480 rereplic -3% and MCF10A rereplic -2%.
Screening COc1cc(OC)c2c(-c3cccc(-c4ccc(OC)c(F)c4)c3)cc(=O)oc2c1 returned KB-V1 MDR tox inactive, KB-3-1 tox 0.92µM*, IL-1B inflam inh 54, SW480 rereplic 1.5µM* and MCF10A rereplic inconclusive.
`N#CC1=C(N)Oc2n[nH]c(-c3cccs3)c2C1c1ccsc1` (stereo not given) gave KB-V1 MDR tox inactive, KB-3-1 tox inactive, IL-1B inflam inh 19, SW480 rereplic -4% and MCF10A rereplic 22%.
For O=c1c2c3c(sc2nc(N2CCNCC2)n1CCc1ccccc1)CCCCC3 the results were KB-V1 MDR tox inactive, KB-3-1 tox inactive, IL-1B inflam inh -55*, SW480 rereplic -7% and MCF10A rereplic -2%.
N#Cc1ccc(Oc2nc(C(N)=O)cc(-c3ccccc3)n2)cc1 was read as KB-V1 MDR tox inconclusive, KB-3-1 tox inactive, IL-1B inflam inh -11, SW480 rereplic -3% and MCF10A rereplic 1%.

Compound activity: PubChem, National Center for Advancing Translational Sciences (NCATS)
